# Compound activity from PubChem BioAssay.
# Rows were chosen to be rich in hits. Some 19% of all compounds tested hit in one or more screens of this group.
# DT40 TDP1 no CPT = qHTS for Inhibitors of human tyrosyl-DNA phosphodiesterase 1 (TDP1): qHTS in cells in absence of CPT; DT40 Tdp1-/- hTDP1 cells, no CPT, ATP luminescence, 48 h; Potency, µM (doses to about 46.2 µM), for inactives: top-dose activity change, negative = growth inhibition, most hits filed as inhibitors; 420,000 compounds, 15% hits; further: potency means the concentration at half of the fitted maximal effect; nearly all actives have a fitted effect of over 55% in size
#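 Cells were dispensed at 400 per well, compounds added by pin tool, plates incubated ≥48 hr at 37 °C, then CellTiter-Glo added for 30 min at room temperature before luminescence reading. Line: DT40 Tdp1-/- complemented with hTDP1; camptothecin omitted.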
# HT1080 IDH1KD tx = toxicity to HT-1080 IDH1 knockdown cells (counter line); AID 686971; 360,000 compounds, 2% hits; HT-1080 IDH1 knockdown viability, ATP luminescence, 48 h; Potency, µM (top dose mostly 46.1 µM), for inactives: at the top dose activity, negative = toxicity, hits mostly cytotoxic;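 further: potency means the concentration at half of the fitted maximal effect; 0% = DMSO wells and -100% = cell-free medium wells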
#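 % activity derives from luminescence (CellTiter-Glo), normalised to DMSO and no-cell wells. HT-1080-IDH1KD cells, 750/well, had 48 h compound exposure at 37 °C.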
# TDP1 cell CPT = DT40-hTDP1 cell growth loss with CPT | chicken DT40 Tdp1-/-;hTDP1 cells + 20 nM CPT, ATP luminescence, 48 h | Potency, µM (top dose mostly 46.2 µM), without a hit: at the highest dose activity change, negative = growth inhibition, most hits filed as inhibitors | 420,000 compounds, 12% hits; further: potency means the concentration at half of the fitted maximal effect; nearly all actives have a fitted effect of over 55% in size
#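 Chicken DT40 Tdp1-/- cells complemented with human TDP1, 400 cells/well, exposed to compounds plus 20 nM camptothecin for at least 48 h at 37 C; viability read as ATP content by CellTiter-Glo luminescence.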
# IL1B secr inh = inhibitors of inflammasome signaling (IL-1 beta secretion). activity change, % at 57.5 µM. THP-1 LPS/ATP IL-1B secretion, AlphaLISA, 16 h; active compounds read low. 360,000 compounds, 4.7% hits; in the data active means activity change below about -50%; inconclusive means mostly about -30% to -49%
#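 THP-1 cells pretreated 1 hr with compounds (up to 57.5 uM final), then stimulated with LPS (250 ng/mL final) plus ATP (1.25 mM final); secreted IL-1B measured by AlphaLISA after 16 hr, decreased signal indicating inhibition.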
# HT1080NT lethal = kills 2HG-producing HT-1080-NT fibrosarcoma cells. HT-1080-NT fibrosarcoma viability, CellTiter-Glo ATP luminescence, 48 h. Potency, µM (top dose mostly 46.1 µM), for inactives: at the top dose activity, negative = less viability, actives largely listed as cytotoxic. 360,000 compounds, 1.6% hits. AID 686970;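 further: NT is the 2HG producing partner of a matched IDH1 knockdown line; potency means the concentration at half of the fitted maximal effect; 0% = DMSO-treated cells and -100% = media-only wells without cells; nearly all actives have a fitted effect of over 55% in size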
#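 Toxicity toward the 2HG-producing NT line was scored as %Activity, normalised to DMSO and no-cell wells, from CellTiter-Glo luminescence after 48 hours' treatment.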
# * marks the source's active call; other numbers are inactive results; i = inactive; ? = inconclusive; . = no result given; [ ] = dose if it differs, or a comment. Unless noted, the call rests on the fitted dose curve; in most records, active means well fitted curve in the direction sought with a large enough effect; inconclusive means small, poorly fitted or top-dose-only effect, or another doubt; inactive means no such curve, though single readings can be large; an effect the other way counts as inactive or inconclusive. Unless noted, on the % scale 0 is the no-effect control and ±100 the full control effect.
SMILES,DT40 TDP1 no CPT,HT1080 IDH1KD tx,TDP1 cell CPT,IL1B secr inh,HT1080NT lethal
O=C(c1cccs1)N1C[C@@H](n2cc(-c3ccc(F)cc3)nn2)[C@H](O)C[C@@H]1c1ccccc1,21µM*,-14%,15µM*,-19,15%
COc1cc(OC)cc(N2C(=O)CSCC2=O)c1,-3%,9%,2%,1,1%
O=C(CN1C(=O)COc2ccc(S(=O)(=O)N3CCOCC3)cc21)Nc1cccc(Cl)c1,?,1%,-16%,-13,3%
COc1ccc(CCN(Cc2cccs2)S(=O)(=O)c2ccc(-n3cnnn3)cc2)cc1OC,?,?,12µM*,-19,-17%
O=C1CN(C(=O)c2ccccc2F)C(c2ccccc2)c2cc(F)ccc2N1 (stereo unspecified),-10%,-2%,-14%,25,-5%
CC(OC(=O)C1CCN(S(=O)(=O)c2ccc3c(c2)OCCO3)CC1)C(=O)NC1(C#N)CCCCC1 (stereo unspecified),0%,-1%,-21%,19,-3%
CN(Cc1ccc(-n2cccn2)cc1)C(=O)c1cnn2c1NC(c1ccco1)CC2C(F)(F)F (stereo unspecified),16µM*,-7%,23µM*,-54*,-8%
Cc1ccc(C(=O)Nc2cccc(-c3nc(CNC(=O)c4cccc(N(C)C)c4)c(C)o3)c2)s1,16µM*,.,4%[9.04 µM],.,.
COc1ccc(-c2cnnc(N/N=C/c3ccc(-c4ccc([N+](=O)[O-])cc4)o3)n2)cc1,1.5µM*,?,1.2µM*,54,-27%
Cc1cccc(N/N=C/c2ccc(O)c(O)c2O)c1,?,-28%,?,29,-27%
COc1ccc(C2CC(c3ccccc3)=NN2c2ccc(N)cc2)cc1 (stereo unspecified),21µM*,?,?,?,?
CC1CCC/C(=N\NC(=O)c2ccncc2)C1 (stereo unspecified),-18%,-8%,5%,-12,-8%
COc1ccccc1NS(=O)(=O)c1cc(NC(=O)c2cccnc2)ccc1N1CCCCC1,23µM*,-23%,?,?,?
O=C(CSc1ncnc2ccccc12)Nc1ccc2c(c1)OCO2,?,-4%,?,-65*,-11%
COc1c(Cl)cnn(-c2ccc(Cl)c(Cl)c2)c1=O,-4%,?,3%,-98*,-27%
CCN(CC)S(=O)(=O)c1cc(NC(=O)COC(=O)c2c(C)noc2C)ccc1C,-20%,-9%,?,-50*,-3%
O=C(CSc1nc(-c2ccco2)nc2cc(=O)[nH]n12)Nc1ccccc1F,7%,.,0%,.,.
Cc1ccc(CN(C(=O)c2ccc(F)cc2)c2ccccn2)o1,?,.,-3%,.,.
COc1ccc(NC(=O)Nc2ccccc2SC)cc1,-26%,-18%,?,-15,-21%
C[C@@H]1CN(S(=O)(=O)C(C)(C)C)[C@H](CCO)/C1=C\c1ccccc1,-27%,3%,-11%,9,0%
COc1cc(OC)cc(-c2c(-c3ccc(F)cc3)c3cc(-c4ccc(OC)nc4)ccc3n2C)c1,23µM*,5%,?,6,8%
COc1cc(NS(=O)(=O)c2ccc3[nH]c(=O)[nH]c3c2)cc(OC)c1,19%,5%,-27%,-2,-1%
O=C1CC(c2ccccc2)CC2=C1C(c1ccccn1)Nc1ccccc1N2 (stereo unspecified),3%,-17%,1%,9,5%
